From PubChem
Pin1 inhibitor – blocks the human prolyl isomerase Pin1 | Pin1 FP peptide displacement, HiFluor488, 10 min | Potency, µM (series often up to 115 µM), inactives show at the top dose activity, negative = inhibition, hits mostly inhibitors | Q13526 | actives 0.009% (n = 390,000); active = well fitted inhibition curve with a large enough effect in the polarisation, with a control signal flat, not every such curve was filed as active; inconclusive = small, poorly fitted or top-dose-only effect, or effect the other way, or a change in a side signal; inactive = no such curve, though single readings can be large or run the other way; the % refers to the polarisation; also: potency is read from the fitted curve at half-maximal effect; % is scaled to controls: 0 for no effect and ±100 for the full control effect
Target sequence (Q13526 whole entry, looked up): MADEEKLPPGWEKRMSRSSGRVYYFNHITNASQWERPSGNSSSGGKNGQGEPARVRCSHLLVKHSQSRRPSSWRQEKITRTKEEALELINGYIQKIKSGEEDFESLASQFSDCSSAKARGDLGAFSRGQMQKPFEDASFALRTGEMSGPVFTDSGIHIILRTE
PI4K2A inh – blocks human PI4K2A kinase activity; Q9BTU6; purified PI4K2A, ADP-Glo luminescence, 1 h; stronger effect = lower value; activity change, negative = inhibition, % at 76.9 µM; actives 0.13% (n = 420,000); AID 1346378; in the data active = activity change below about -50%; inconclusive = mostly about -30% to -49%;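 also: -100% = wells without enzyme as full effect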
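PI4K2A activity was measured by ADP-Glo luminescence: enzyme (4 ug/mL stock) and phosphatidylinositol (1.2 mM stock) in Tris pH 7.5/MgCl2/EGTA/Triton X-100 buffer were reacted with ATP (300 microM stock) for one hour at ambient temperature.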
Tb PGK inh – blocks T. brucei phosphoglycerate kinase; P07378; PGK/GAPDH coupled, Kinase-Glo luminescence, 60 min; Potency, µM (doses to about 57.5 µM), without a hit: at the highest dose activity change, negative = inhibition, most hits filed as inhibitors; actives 0.043% (n = 380,000); also: potency is read from the fitted curve at half-maximal effect; % is scaled to controls: 0 for no effect and ±100 for the full control effect; nearly all actives have a fitted effect of over 60% in size
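Recombinant glycosomal PGK reaction used 1,3-bisphosphoglycerate generated in-well by GAPDH (100nM final) in 100mM TEA pH 7.6, 5mM MgCl2, 0.01% Tween-20. After 60 minutes at room temperature, ATP was read by Kinase-Glo Plus luminescence end-point.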
Chronic BCR inh – chronic active BCR signaling inhibition. actives 0.05% (n = 340,000). ABC-DLBCL IkBa-CBG/CBR reporter, luminescence ratio, 4 h. AID 493014. Potency, µM (series often up to 46.1 µM), for inactives: at the top dose activity change, negative = inhibition, most hits filed as inhibitors; active = well fitted inhibition curve with a large enough effect in the signal ratio, with a control signal flat, not every such curve was filed as active; inconclusive = small, poorly fitted or top-dose-only effect, or effect the other way, or a change in a side signal; the % refers to the signal ratio;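 also: potency is read from the fitted curve at half-maximal effect; plate controls were basal doxycycline-induced cells for no effect and cells given 10 µM MG132 for full effect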
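Compounds up to 46 uM were incubated four hours with TMD8 cells whose green CBG68 luciferase is fused to IkappaBalpha; red CBR luminescence normalised the signal, and concentration-effect curves were fitted to fusion, red and ratio data.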
Tb PFK inh-1 – T. brucei PFK enzyme inhibition | O15648 | T. brucei PFK, ADP-Glo luminescence | Potency, µM (series often up to 57.5 µM), inactives show top-dose activity, negative = inhibition, usual class: inhibitors | actives 0.17% (n = 330,000) | AID 485367;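 also: potency is read from the fitted curve at half-maximal effect; 0% = uninhibited 1x PFK enzyme wells and -100% = no-enzyme wells; nearly all actives have a fitted effect of over 60% in size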
Target sequence (O15648 whole entry, looked up): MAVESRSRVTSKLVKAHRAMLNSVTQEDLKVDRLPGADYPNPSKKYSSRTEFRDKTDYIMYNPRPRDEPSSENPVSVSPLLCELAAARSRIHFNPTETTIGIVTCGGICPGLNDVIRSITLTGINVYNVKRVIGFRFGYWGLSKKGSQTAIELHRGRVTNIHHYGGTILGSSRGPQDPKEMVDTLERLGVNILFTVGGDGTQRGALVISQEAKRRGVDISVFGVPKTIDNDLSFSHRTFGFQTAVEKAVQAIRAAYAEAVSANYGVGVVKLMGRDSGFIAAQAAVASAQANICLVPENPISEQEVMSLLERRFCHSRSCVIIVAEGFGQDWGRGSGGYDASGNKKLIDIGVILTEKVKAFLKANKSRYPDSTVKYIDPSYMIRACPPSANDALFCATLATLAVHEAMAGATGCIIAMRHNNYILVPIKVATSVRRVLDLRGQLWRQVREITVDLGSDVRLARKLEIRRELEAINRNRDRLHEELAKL
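1.25 nM PFK with 0.5 mM F6P and 0.1 mM ATP in 0.1 M TEA pH 8.0, 5 mM MgCl2, incubated 45 min at room temperature; ADP measured by ADP-Glo luminescence; compounds titrated up to 57 uM.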
TbPFK ATP – inhibits T. brucei PFK measured by ATP depletion | shares compounds with Tb PFK inh-1 | Tb PFK enzyme, ATP depletion, Kinase-Glo Plus luminescence | Potency, µM (highest dose often 57.5 µM), without a hit: top-dose inhibition | actives 47% (n = 1,100) | AID 504636; calls by dose curve; also: potency is read from the fitted curve at half-maximal effect; nearly all actives have a fitted effect of over 60% in size
Tb PFK inh-2 – validation of T. brucei phosphofructokinase inhibitors. actives 41% (n = 1,100). Potency, µM (top dose mostly 57.5 µM), for the others: top-dose activity change, negative = inhibition, most hits filed as inhibitors. shares compounds with Tb PFK inh-1. purified T. brucei PFK, ADP-Glo luminescence, 45 min;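 also: potency is read from the fitted curve at half-maximal effect; plate controls were full PFK enzyme control for no effect and no enzyme control for full effect; nearly all actives have a fitted effect of over 60% in size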
An asterisk follows results filed as active. A selection: hits, their analogues and other compounds. The true share with any hit is near 0.34%. Unless noted, calls follow the shape of the dose curve; as a rule, active = well fitted curve in the direction sought with a large enough effect; inconclusive = small, poorly fitted or top-dose-only effect, or another doubt; inactive = no such curve, though single readings can be large; an effect the other way counts as inactive or inconclusive.

How did Cc1cc(C)nc(NS(=O)(=O)c2ccc(NC(=O)C3COc4ccccc4O3)cc2)n1 (centres undefined) do in these assays?
Pin1 inhibitor: -13%; PI4K2A inh: 0; Tb PGK inh: -2%; Chronic BCR inh: -15%; Tb PFK inh-1: inconclusive

How did O=C(/C=C1\C(=O)Nc2ccccc21)/C=C1\C(=O)Nc2ccccc21 do in these assays?
Pin1 inhibitor: inconclusive; PI4K2A inh: -3; Tb PGK inh: 8%; Chronic BCR inh: inconclusive; Tb PFK inh-1: inconclusive; TbPFK ATP: 1.7µM*; Tb PFK inh-2: 4.8µM*

Results for O=S(=O)(c1ccc(Cl)cc1)N1CCN(S(=O)(=O)c2ccc3c(c2)OCCO3)CC1 ?
Pin1 inhibitor: -3%

What do the screens show for `CN1CCN(c2cccc(Nc3nn4c(=O)c5ccc(Br)cc5nc4s3)c2)CC1`?
Pin1 inhibitor: 3%

What do the screens show for `O=c1c(OC2OC(CO)C(O)C(O)C2O)c(-c2ccc(O)c(O)c2)oc2cc(O)cc(O)c12` (centres undefined)?
Pin1 inhibitor: 0%; PI4K2A inh: 5; Tb PGK inh: inconclusive; Chronic BCR inh: 0%; Tb PFK inh-1: 12µM*; TbPFK ATP: 8.5µM*; Tb PFK inh-2: 4.3µM*

Results for COC/C=C/C1=CC2=CC(=O)C(C)(OC(=O)c3cnc4ccccc4n3)C(=O)C2=CN1c1ccccc1 (centres undefined) ?
Pin1 inhibitor: inconclusive; PI4K2A inh: -18; Tb PGK inh: 7%; Chronic BCR inh: -9%; Tb PFK inh-1: 5%

How did Cc1nc(C)c(-c2csc(Nc3ccc(S(N)(=O)=O)cc3)n2)s1 do in these assays?
Pin1 inhibitor: 0%; PI4K2A inh: 5; Tb PGK inh: inactive; Chronic BCR inh: inconclusive; Tb PFK inh-1: 1%

What do the screens show for `COc1ccc(C2Cc3ccccc3C(=O)N2Cc2ccccc2)cc1COc1ccc(NC(C)=O)cc1` (centres undefined)?
Pin1 inhibitor: 46%

How did Cc1ccc(/C=C2/NC(=O)N(c3ccccc3)C2=O)o1 do in these assays?
Pin1 inhibitor: inconclusive; PI4K2A inh: 1; Tb PGK inh: -3%; Chronic BCR inh: inconclusive; Tb PFK inh-1: inconclusive; TbPFK ATP: inconclusive; Tb PFK inh-2: inconclusive

Results for c1ccc(OCCN2C3=NCCN3c3ccccc32)cc1 ?
Pin1 inhibitor: 0%; PI4K2A inh: 3; Tb PGK inh: -3%; Chronic BCR inh: -1%; Tb PFK inh-1: 21µM*; TbPFK ATP: 24µM*; Tb PFK inh-2: inconclusive

Results for O=C(NCc1ccco1)c1ccc2c(=O)n(Cc3ccco3)c(SCC(=O)N3CCCC3)nc2c1 ?
Pin1 inhibitor: inconclusive; PI4K2A inh: -20; Tb PGK inh: inconclusive; Chronic BCR inh: inconclusive; Tb PFK inh-1: inconclusive; TbPFK ATP: inconclusive; Tb PFK inh-2: inconclusive

What do the screens show for `COCC(=O)Nc1ccc(S(=O)(=O)Nc2onc(C)c2C)cc1`?
PI4K2A inh: 0; Tb PGK inh: 2%

Results for COc1ccc2nc(NC(=O)c3ccccc3O)sc2c1 ?
Pin1 inhibitor: 4%; PI4K2A inh: 2; Tb PGK inh: 5%; Chronic BCR inh: inconclusive; Tb PFK inh-1: inconclusive; TbPFK ATP: -30%; Tb PFK inh-2: inconclusive

What do the screens show for `CN(C)CCN(Cc1ccsc1)c1ccccn1`?
PI4K2A inh: 0

How did O=C(N/N=C\C=C\c1ccc2c(c1)OCO2)c1cccnc1 do in these assays?
Pin1 inhibitor: inconclusive; PI4K2A inh: 0; Chronic BCR inh: inconclusive; Tb PFK inh-1: 0%

How did O=C(O)CCC(=O)Nc1ccc(SSc2ccc(NC(=O)CCC(=O)O)cc2)cc1 do in these assays?
Pin1 inhibitor: -7%; PI4K2A inh: -7; Tb PGK inh: -5%; Chronic BCR inh: 0%; Tb PFK inh-1: inconclusive; TbPFK ATP: 8.5µM*; Tb PFK inh-2: 17µM*

Results for CC(=O)Nc1ccc(S(=O)(=O)N2CCSC2c2ccco2)cc1 (centres undefined) ?
Pin1 inhibitor: -5%; PI4K2A inh: 2; Tb PGK inh: inactive; Chronic BCR inh: -1%; Tb PFK inh-1: 1%

Results for CC1c2ccccc2CN1NC(=O)c1ccc(Cl)c(S(N)(=O)=O)c1 (centres undefined) ?
PI4K2A inh: 1

What do the screens show for `Nc1nc(=O)n([C@@H]2O[C@H](CO)[C@@H](O)[C@@H]2F)cc1I`?
PI4K2A inh: -1

What do the screens show for `O=C1CCC(C(=O)Nc2cccc(S(=O)(=O)Nc3ccccc3F)c2)=NN1`?
Pin1 inhibitor: -3%; PI4K2A inh: 0; Tb PGK inh: -7%; Chronic BCR inh: 3%; Tb PFK inh-1: inconclusive; TbPFK ATP: 3.4µM*; Tb PFK inh-2: 9.5µM*

Results for O=C(Cn1cc(CN(Cc2ccccc2)Cc2ccccc2)nn1)Nc1cc(C(F)(F)F)ccc1Cl ?
Pin1 inhibitor: 1%

How did O=S(=O)(Nc1cc(S(=O)(=O)N2CCOCC2)ccc1N1CCOCC1)c1ccc2c(c1)OCCO2 do in these assays?
Pin1 inhibitor: 5%; PI4K2A inh: -5; Tb PGK inh: -5%; Chronic BCR inh: 3%; Tb PFK inh-1: 0%

How did COc1cccc(C2c3c(ncn(-c4ccc(NC(C)=O)cc4)c3=N)Oc3ccc4ccccc4c32)c1 (centres undefined) do in these assays?
Pin1 inhibitor: 18%

Results for COc1ccc(C2Nc3ccccc3C(=O)N2Cc2ccccc2)cc1COc1ccccc1OC (centres undefined) ?
Pin1 inhibitor: 8%

What do the screens show for `O=C(Nc1ccc(Cl)c(Cl)c1)O/N=C/c1ccncc1`?
Pin1 inhibitor: 6%; PI4K2A inh: 0; Tb PGK inh: -2%; Chronic BCR inh: inconclusive; Tb PFK inh-1: 8.5µM*; TbPFK ATP: inconclusive; Tb PFK inh-2: inconclusive
